Laboratory results taken from PubChem BioAssay (NCI).
This is part of a sample that, as a whole, favours compounds with a hit. Of some 83,000 tested, about 20% had one in any assay.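 Testing used 96-well plates and a 48-hour single-concentration exposure. Example: -40 means 40% of the starting cells died.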 A number with no mark means an inactive call. Active and inactive are the calls of the source.

The molecules below were run on HCT-116 colon (assay: NCI-60 one-dose screen, 48 h (100 = growth as untreated, 0 = no growth, -100 = all killed)). Settings: 10 µM unless noted.
Description: Growth inhibition of the HCT-116 human tumor cell line is measured as a screen for anti-cancer activity. Cells are grown in 96 well plates and exposed to the test compound for 48 hours. Compounds are tested at a single concentration, which is 10^-5 M for most compounds. The reported endpoint is percent growth (GI% or GIPRCNT), where numbers from 0 - 100% represent growth inhibition, and numbers from -100% - 0 represent cell death. For example, a value of 40 represents 60% growth inhibition. A value of 0 means no net growth occurred over the course of the experiment. A value of -40 indicates 40% of cells at the beginning of the experiment died by the end of the experiment. A value of -100 means all cells are dead at the end of the experiment.
NCI-60 Human Tumor Cell Lines Screen was performed using the standard one-dose NCI protocol, which is described in more detail at https://dtp.cancer.gov/discovery_development/nci-60/default.htm.
Compounds with GIPRCNT values below 10 were considered active. Activity score was based on GIPRCNT using the following formula: […]
Score is 0 for GIPRCNT values of 100 or above, 50 for GIPRCNT values of 0, and 100 for GIPRCNT values of -100.

**Q.** With `COC1=CC(c2ccc[nH]2)=N/C1=C\c1[nH]c(C)c(C(=O)OCCn2cc(CCC[C@@H]3Cc4cc(O)ccc4C4CC[C@]5(C)[C@@H](O)CC[C@H]5C43)nn2)c1C` (stereo not given in full) as the molecule, how does the growth read?
**A.** 81.6%

**Q.** `CC12CC(C#N)CCC1O2` (stereo not given) was tested. Which growth did it give?
**A.** 108%

**Q.** For `CC(C)n1nc(C#Cc2cccc(NC(=O)c3cccc(C(F)(F)F)c3)c2)c2c(N)ncnc21`, which growth is on record?
**A.** -50.6% (active)

**Q.** How did the growth turn out when `CS(=O)(=O)c1ccc(N/N=C/c2c(-c3ccc(S(C)(=O)=O)cc3)[nH]c3ccc(F)cc23)cc1` was run?
**A.** 27.1%

**Q.** How did the growth turn out when `COc1ccc(NC(=O)C(=O)c2c[nH]c3ccc(F)cc23)cc1` was run?
**A.** 79.1%

**Q.** Which growth does the source give for `N#Cc1c(-c2ccccc2)nc(SCC2CO2)nc1N1CCOCC1` (stereo not given) here?
**A.** 95%

**Q.** Which growth does the source give for `CCCCCCCCc1cc[n+](CC(=O)c2ccc(Br)cc2)cc1` here?
**A.** -43.1% (active)

**Q.** With `C#CC[C@H](N)C(=O)O` as the molecule, how does the growth read?
**A.** 96.3% [20 µM]

**Q.** Which growth does the source give for `N#C/C=C(\c1ccc([N+](=O)[O-])cc1)n1nnc2cc(Cl)c(Cl)cc21` here?
**A.** -52.7% (active)

**Q.** `c1ccc(-c2oc3ccccc3c2-c2ccccc2)cc1` was tested. Which growth did it give?
**A.** 98.5%

**Q.** With `COc1cc(NC(=O)c2cccc(-c3cc(=O)c4c(OC)c(OC)c(OC)cc4o3)c2)cc(OC)c1OC` as the molecule, how does the growth read?
**A.** 48.6%

**Q.** How did the growth turn out when `CN1CCN(C2=C(Cl)C(=O)c3ccccc3C2=O)CC1` was run?
**A.** 10.2%

**Q.** For `O=C1/C(=C/c2ccc([N+](=O)[O-])cc2)COc2ccc(O)c(O)c21`, which growth is on record?
**A.** -34.3% (active)

**Q.** For `O=C1CSC(c2ccccc2Cl)N1c1nnc(Cn2cnnc2)o1` (stereo not given), which growth is on record?
**A.** 13.3%

**Q.** Which growth does the source give for `OC(c1cccc(OCc2ccccc2)c1)c1nnc(-c2ccccc2)o1` (stereo not given) here?
**A.** 101%

**Q.** With `CN1CCN(C(=O)[C@@]2(C)CC[C@]3(C)CC[C@]4(C)C(=CC[C@@H]5[C@@]6(C)C/C(=C/c7ccncc7)C(=O)C(C)(C)[C@@H]6CC[C@]54C)[C@@H]3C2)CC1` as the molecule, how does the growth read?
**A.** 12%

**Q.** How did the growth turn out when `NC(=S)N/N=C/C(=O)O` was run?
**A.** 6.98% (active)

**Q.** Which growth does the source give for `CN(C)CCCCNc1ccc(NCCCCN(C)C)c2c1C(=O)c1c(O)ccc(O)c1C2=O` here?
**A.** -66.7% (active)

**Q.** Which growth does the source give for `N=C(N)c1ccc(-c2ccc(-c3ccc(Cl)c(Cl)c3)o2)nc1` here?
**A.** -57.8% (active)

**Q.** `COC(=O)Nc1nc2ccc(C(=O)C3CC3)cc2[nH]1` was tested. Which growth did it give?
**A.** 9.29% (active)

**Q.** How did the growth turn out when `CCOC(=O)c1nnn(-c2ccccc2)c1C1=CN(C)CCC1` was run?
**A.** 87.7%

**Q.** `Clc1ccc(-c2nnc(Cn3ccnc3)o2)cc1` was tested. Which growth did it give?
**A.** 90.5%

**Q.** `CCOC(=O)c1c(C)nc2c(c1N)/C(=C/c1ccc(OC)cc1)C(=O)N2Cc1ccc(F)cc1` was tested. Which growth did it give?
**A.** -85.4% (active)

**Q.** With `CS(=O)(=O)c1ccc(-c2[nH]c3ccc(F)cc3c2/C=N/NC(N)=S)cc1` as the molecule, how does the growth read?
**A.** 8.16% (active)

**Q.** With `Cc1cc(C(c2ccccc2)c2ccccc2)ccc1NS(=O)(=O)c1ccccc1` as the molecule, how does the growth read?
**A.** 82.1%

**Q.** `CCCCC1COc2cccc3c(SCC(=O)N(C)c4cccc(Cl)c4)cc[n+]1c23` (stereo not given) was tested. Which growth did it give?
**A.** 104%

**Q.** Which growth does the source give for `COc1ccc(-c2nc3ccccn3c2/C=C/C(=O)c2cc(OC)c(OC)c(OC)c2)cc1` here?
**A.** 11.6%

**Q.** With `Cn1ccc(Cc2cnc(N)s2)n1` as the molecule, how does the growth read?
**A.** 108%

**Q.** For `CN(CCC(=O)/C(=C\c1ccccc1)c1ccc(Cl)cc1)Cc1ccccc1`, which growth is on record?
**A.** 2.49% (active)

**Q.** Which growth does the source give for `COc1ccc(OC)c(/C=C2\COc3ccc(O)cc3C2=O)c1` here?
**A.** 66.9%

**Q.** For `COc1cc2c(cc1OC)-c1ccc3cc4c(cc3c1N(CCCN(C)C)C2)OCO4`, which growth is on record?
**A.** 9.53% (active)

**Q.** With `COc1ccccc1C(=O)NC(=S)Nc1ccc(-c2nc3ccccc3[nH]2)cc1` as the molecule, how does the growth read?
**A.** 13.8%

**Q.** How did the growth turn out when `Cc1cc(N2CCCCC2)nc(N(CCNc2ccnc3cc(Cl)ccc23)Cc2ccccn2)n1` was run?
**A.** 16.2%

**Q.** How did the growth turn out when `N=C(N)c1ccc(-c2ccc(-c3ccc(Cl)cn3)s2)cc1` was run?
**A.** -67.6% (active)

**Q.** How did the growth turn out when `CCC(O)(C(c1ccccc1)c1ccccn1)C(c1ccccc1)c1ccccn1` (stereo not given) was run?
**A.** 99.4%

**Q.** `CCOC(=O)C1C(=O)C=C(c2cnccn2)CC1c1ccc(OC)c(OC)c1` (stereo not given) was tested. Which growth did it give?
**A.** 79.7%

**Q.** For `COc1ccc(/C=N/NC(=O)Cn2c(-c3ccc(S(C)(=O)=O)cc3)nc3cc(Cl)ccc32)cc1`, which growth is on record?
**A.** 11.8%

**Q.** How did the growth turn out when `COc1cc(C(=O)/C=C/c2c(-c3ccc(F)cc3)nc3ncccn23)cc(OC)c1OC` was run?
**A.** 17.7%

**Q.** With `CCNCCNc1cc(-c2ccc(Cl)cc2)c(C#N)c2nc3ccccc3n12` as the molecule, how does the growth read?
**A.** -78% (active)

**Q.** `CC(C)(C)N1CC(OC(N)=O)C1` was tested. Which growth did it give?
**A.** 99.4%
